Screens from PubChem BioAssay.
This is a sample that favours compounds with a hit; in the whole collection about 1% have one here.
TRb-SRC2 inh – inhibitors of human thyroid hormone receptor beta-SRC2 interaction; TRbeta-SRC2 peptide binding, fluorescence polarization; receptor liganded with 1 µM T3; Potency, µM (highest dose often 106 µM), inactives show at the top dose activity change, negative = inhibition, usual class: inhibitors; hit rate 0.065% among 280,000; AID 1469;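 note: potency is the fitted concentration of half-maximal effect; plate controls were bound peptide for no effect and peptide without receptor for full effect; nearly all actives have a fitted effect of over 50% in size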
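Decrease in fluorescence polarization of 20 nM Texas Red SRC2 coactivator peptide flagged inhibition of its binding to 0.6 uM TRb LBD; 1 uM T3 included, incubation 5 hr, ex 555/em 632 nm.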
FBPA coupling cs – coupling enzyme interference in Giardia aldolase counter-screen | coupling enzyme system counterscreen, AmpLite Red fluorescence | activity change, negative = inhibition, % at 58.2 µM, hits read low | hit rate 0.67% among 290,000 | AID 2472; in the data active = activity change below about -30%; note: % is set by controls: 0 for no effect and ±100 for the full control effect
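Fluorescence at 525 nm excitation and 598 nm emission measured inhibition of the coupled detection system without aldolase. Compounds (at 57.5 uM final) were preincubated 10 min at room temperature with coupling enzyme reagent before a 20 min substrate/AmpLite Red step.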
TSHR antagonist – blocks TSH signaling through the human TSH receptor; P16473; TSHR-expressing cells, TSH-stimulated cAMP HTRF, 2 h; stronger effect = lower value; hit rate 0.2% among 330,000; activity change, negative = inhibition, % at 11.5 µM;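 active = activity change below a set negative limit, meaning inhibition stronger than a set level, cut at about -70% in these data; inconclusive = activity change between two set negative limits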; note: % is set by controls: 0 for no effect and ±100 for the full control effect
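Read-out is FRET at 665 nm (cryptate excitation 337 nm) from a cryptate-tagged anti-cAMP antibody, competed by cell cAMP against cAMP-d2. Compounds are tested on freshly harvested TSHR cells challenged with 4nM TSH (EC80) for 2 hours at 37 deg C.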
TCR act – T cell receptor activation | primary human leukocytes, anti-CD3, IL-2 HTRF, 48 h | Potency, µM (highest dose often 9.22 µM), without a hit: at the highest dose activation of IL-2 secretion, hits mostly activators | 330,000 tested, under 10 active | AID 504894; note: % of control where 0% means no effect
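Primary human leukocytes receive a-CD3 beads and test compound and are incubated 48 hr. Secreted IL-2 is then assayed by HTRF, measuring 665nm acceptor emission after 320nm excitation of the europium donor.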
TR SRC2 fluor cs – Texas Red fluorescence interference in TRb-SRC2 counter-screen; TRb/SRC2 Texas Red total fluorescence interference; Potency, µM (doses to about 106 µM), inactives show at the top dose fluorescence change, negative = quenching; AID 1479; hit rate 0.29% among 280,000; active = well fitted curve in either direction with a large enough effect; inconclusive = small, poorly fitted or top-dose-only effect; note: potency is the fitted concentration of half-maximal effect; % is set by controls: 0 for no effect and ±100 for the full control effect
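Human TRb ligand-binding domain at 0.6 uM with 20 nM Texas Red SRC2 peptide in Tris buffer containing 1 uM T3 and 5% DMSO, incubated with compound 5 h at ambient temperature. Total fluorescence (555/632 nm) calculated as parallel + 2 × perpendicular.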
NPSR antagonist – blocks cAMP signaling of the human neuropeptide S receptor | Q6W5P4 | CHO-NPSR cells, cAMP TR-FRET, antagonist mode | Potency, µM (highest dose often 38.3 µM), for inactives: at the top dose activity change, negative = inhibition, usual class: inhibitors | hit rate 1% among 220,000 | AID 1461; note: potency is the fitted concentration of half-maximal effect; % is set by controls: 0 for no effect and ±100 for the full control effect; nearly all actives have a fitted effect of over 50% in size
Target sequence (Q6W5P4 whole entry, looked up): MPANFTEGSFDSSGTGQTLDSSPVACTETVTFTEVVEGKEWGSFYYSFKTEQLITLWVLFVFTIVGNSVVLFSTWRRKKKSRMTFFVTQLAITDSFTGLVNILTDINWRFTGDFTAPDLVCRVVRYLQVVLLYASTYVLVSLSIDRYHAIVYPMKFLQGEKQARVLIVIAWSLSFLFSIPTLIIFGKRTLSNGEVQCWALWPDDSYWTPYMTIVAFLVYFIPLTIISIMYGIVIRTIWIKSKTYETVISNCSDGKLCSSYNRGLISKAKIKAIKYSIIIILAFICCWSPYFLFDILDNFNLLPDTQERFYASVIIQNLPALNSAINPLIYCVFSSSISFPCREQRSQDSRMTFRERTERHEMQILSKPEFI
The depositor's hits bear a star; ? = inconclusive; . = no result shown; ! = a repeat was not active; [ ] = dose if it differs, or a comment. Unless noted, calls come from the whole dose curve; as a rule, active = well fitted curve in the direction sought with a large enough effect; inconclusive = small, poorly fitted or top-dose-only effect, or another doubt; inactive = no such curve, though single readings can be large; an effect the other way counts as inactive or inconclusive.

SMILES	TRb-SRC2 inh	FBPA coupling cs	TSHR antagonist	TCR act	TR SRC2 fluor cs	NPSR antagonist
FC(F)(F)c1cccc(-c2nc3nc(Cl)c(Cl)nc3[nH]2)c1	?	-36*	?	-4%	?	6.3µM*
C=CCOc1ccc(CNc2ccc3[nH]c(=O)[nH]c3c2)cc1OC	12%	-14	18	9%	-4%	-14%
CC(=O)N1CCOc2cc(S(=O)(=O)NCc3ccccc3Cl)c(Cl)cc21	7%	.	-19	.	-19%	.
Cc1c(C(=O)c2ccc(Cl)cc2[N+](=O)[O-])c2ccccn2c1CCC#N	6%	6	22	1%[46.1 µM]	2%	-7%
COc1ccc(-c2cc(-c3ccccc3)nc3c2COc2ccc(F)cc2-3)cc1	2%	.	.	.	?	.
COc1ccc2[nH]c(=O)c(CNc3ccccc3OC)cc2c1	-29%	-34*	18	0%	-12%	-18%
COc1cc(N(Cc2ccccc2)Cc2ccccc2)c2ncn(C(C)C)c2c1	.	.	-7	-2%	.	.
O=C(Nc1cccc(Br)c1)N1CCC(CN2CCCCC2)CC1	-2%	.	.	.	3%	.
CCOC(=O)c1c(-c2cccs2)csc1N	-4%	-11	3	-1%	1%	7%
COc1ccc(N2C(=O)[C@@H]3[C@H](C2=O)[C@H]2c4ccccc4C=CN2[C@@H]3C(=O)Nc2ccccc2)cc1	1%	-27	-1	6%	0%	-6%[46.1 µM]
COCCCn1[nH]c2c3c(ccc2c1=O)C(=O)c1ccccc1C3=O	-5%	-49*	-12	11%	-18%	-19%[46.1 µM]
COc1cccc(C2=CC(c3ccc(N(C)C)cc3)n3ncnc3N2)c1 (configuration not stated)	6%	-35*	-14	.	-3%	?
Cc1ccc(C)c(Cn2c3ccccc3c3cnn(CC(=O)NC4CCC(C)CC4)c(=O)c32)c1 (configuration not stated)	-4%	.	.	.	-1%	.
CC1CCN(CCCNC(=O)CN2C(=O)CSc3ccc(S(=O)(=O)N4CCOCC4)cc32)CC1	-1%	.	-89*	-2%	-1%	.
COc1ccc(N(CC(=O)NCCc2ccc(C)cc2)S(=O)(=O)c2c(C)nn(C)c2C)cc1	8%	.	.	.	-1%	.
O=C(N/N=C/c1ccccc1C(=O)O)c1cccc(S(=O)(=O)Nc2cc(Cl)ccc2Cl)c1	3%	17	-4	-3%	-2%	0%
N#C/C(=C/C1=C(N2CCOCC2)C(=C/c2ccccc2)/CC1)C(=O)Nc1ccccc1F	.	.	.	6%	.	.
C=CC(C1=CC(=O)C(OC)=CC1=O)c1ccccc1 (configuration not stated)	-6%	-53*	.	.	-3%	.
Cc1ccc(CSC2=Nc3ccccc3C3=NC(CC(=O)NC4CCCCC4)C(=O)N23)cc1 (configuration not stated)	-1%	.	.	.	-1%	.
Cc1ccc(-n2nnnc2SCCNS(=O)(=O)c2ccccc2)cc1C	5%	-2	-13	5%	-2%	-9%[46.1 µM]
CCC(C)C(=O)N1c2ccccc2C(=C2SC(C(=O)OC)=C(C(=O)OC)S2)C(=S)C1(C)C (configuration not stated)	-10%	-6	-14	14%	1%	10µM*
CCc1ccc(S(=O)(=O)/N=C2/C=C(Sc3ncn[nH]3)C(=O)c3ccccc32)cc1	20µM*	-58*	-13	-3%[46.1 µM]	-21%	10µM*
C=CCSc1nsc(NC(=O)Nc2ccc(F)cc2)n1	.	-3	-82*	0%	.	.
CNc1oc(-c2ccc(C)cc2)nc1P(=O)(c1ccccc1)c1ccccc1	-14%	-7	15	6%	1%	13µM*
Cc1ccc(NC(=O)Cc2ccc(-n3c(C)nc4cccnc43)cc2)c(Cl)c1	-1%	.	.	.	2%	.
SMILES	TRb-SRC2 inh	FBPA coupling cs	TSHR antagonist	TCR act	TR SRC2 fluor cs	NPSR antagonist
O=C(O)c1ccc2nc(-c3ccco3)c(-c3ccco3)nc2c1	-10%	-35*	-11	3%	?	-7%
CC1(OC(=O)CCc2ccccc2)C(=O)C=C2C=C(c3ccc(C#N)cc3)N(C3CCCC3)C=C2C1=O (configuration not stated)	0%[11.2 µM]	-27	-7	-2%	-3%[11.2 µM]	-1%
CC(C)C1=C2OC(N)=C(C#N)C(C#N)=C2C(C)CC1 (configuration not stated)	9%	-39*	-32	-5%	-1%	-13%[46.1 µM]
COC(=O)CCC(=O)OC1(C)C(=O)C2=CN(C(CO)CO)C(c3ccc(OC)cc3)=CC2=C(Br)C1=O (configuration not stated)	?	-48*!	8	.	-4%[11.2 µM]	-1%
CCN(CC)c1ccc(NS(=O)(=O)c2ccc3c(c2)CCCN3C(C)=O)c(C)c1	1%	.	.	.	1%	.
CC1=C(C#N)C(=O)OC(C)(C)C1	?	-10	10	1%	45µM*[fluorescent]	-3%[46.1 µM]
O=Cc1c(-c2ccccc2)nc2ccccn12	6%	0	-10	3%	0%	-9%
CN(C(=S)Nc1cccnc1)c1ccc(O)cc1	35µM*	-33*	4	2%[46.1 µM]	-16%	6%
COc1cc(CNc2ccc(O)cc2)cc(Br)c1OCc1ccccc1	?	-41*	-2	6%	-6%	47%
Cc1ccc(N=Cc2c(O)ccc3ccccc23)cc1F	-11%	-47*	34	1%[46.1 µM]	2%	-52%
O=C1Cc2ccccc2Sc2c(OCCN3CCCCC3)cccc21	6%	-50*	3	10%[46.1 µM]	-1%	?
O=C(NCC(c1cccnc1)N1CCN(Cc2ccccc2)CC1)C(=O)Nc1cccc(F)c1 (configuration not stated)	-14%	.	.	.	0.25µM*[quencher]	.
COc1ccc(-c2cc(-c3ccc(O)cc3)nc(N)c2C#N)cc1	.	0	-11	2%	.	.
CCNc1ccc2noc3c2c1C(=O)c1ccccc1-3	14µM*	-5	-16	4%[46.1 µM]	45µM*[fluorescent]	-17%[46.1 µM]
Cc1ccccc1CN1C(=O)c2ccccc2Sc2ccc(C(=O)N3CCOCC3)cc21	-4%	.	.	.	-2%	.
Cc1nnc(C)c2c(C)n(-c3ccccc3)c(C)c12	.	1	-3	14%	.	.
CCOc1cccc(CNc2ccc(O)cc2)c1OCc1ccc(Cl)cc1	35µM*	-51*	-2	-5%	?	?
O=C(Nc1sc2c(c1C(=O)NCC1CCCO1)CCC2)c1cc(=O)c2cc(Cl)ccc2o1 (configuration not stated)	9%	.	.	.	-1%	.
COC(=O)CCC(=O)OC1(C)C(=O)C=C2C=C(C3CC3)N(CC(C)C)C=C2C1=O (configuration not stated)	9%[11.2 µM]	-45*	12	.	1%[11.2 µM]	5%
Cc1cccc(CN2C(=O)c3ccccc3Sc3ccc(C(=O)NCCN4CCOCC4)cc32)c1	0%	-2	-16	7%	-3%	?
CCOc1ccc(CCNC(=O)c2cn(CC)c3ccc(S(=O)(=O)N4CCc5ccccc5C4)cc3c2=O)cc1OCC	4%	.	.	.	-1%	.
